High-throughput results (PubChem)
An excerpt weighted towards active compounds, which were near 9.4% of everything screened.
ELG1 repair inh: ELG1-dependent DNA repair inhibition. HEK293T ELG1-luciferase reporter, luminescence, 16 h; DNA damage induced by 5-fluorouridine. Potency, µM (doses to about 46.1 µM), for inactives: at the highest dose activity change, negative = inhibition, usual class: inhibitors. 330,000 tested, 2.3% active; further: on the % scale 0 is the no-effect control and ±100 the full control effect; nearly all actives have a fitted effect of over 55% in size
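Quantitative HTS, concentration-response format. 2,000 cells/well co-treated with 5-fluorouridine and compound, 16 hr in 5% CO2 at 37 °C; ONE-Glo luminescence read after 30 min.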
SMN2 splice enh: SMN2 splice variant enhancement; HEK293 SMN2-luciferase splicing reporter, luminescence, 30-36 h; Potency, µM (doses to about 46.1 µM), inactives show at the top dose activity change, positive = activation, most hits filed as activators; 210,000 tested, 2.8% active; further: % of control where 0% means no effect; nearly all actives have a fitted effect of over 55% in size
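HEK293 cells carry an SMN2 minigene-luciferase reporter in which exon 7 inclusion puts luciferase in frame. Cells were seeded at 2000 cells/well, attached for 10-12 hours, then exposed to compounds for 30-36 hours at 37C before ONE-Glo luminescence.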
NPC1 prom act: NPC1 promoter activation; Huh7 NPC1 promoter luciferase reporter, 24 h; 320,000 tested, 2.4% active; Potency, µM (top dose mostly 9.22 µM), without a hit: top-dose activation, actives largely listed as activators; further: % of control where 0% means no effect; nearly all actives have a fitted effect of over 60% in size
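Luciferase expression driven by the NPC1 promoter was measured in stably transfected Huh7 cells after a 24 h compound incubation, using a luciferase reagent and a luminescence read.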
Rab9 prom act: activators of Rab9 promoter; Huh7 Rab9 promoter-luciferase reporter, luminescence, 24 h; Potency, µM (top dose mostly 9.22 µM), for the others: at the highest dose activation, negative = inhibition, most hits filed as activators; 320,000 tested, 2.8% active; further: % of control where 0% means no effect; nearly all actives have a fitted effect of over 60% in size
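Luciferase signal after 10 min detection reagent at ambient indicates Rab9 promoter upregulation; stably transfected Huh7 cells were treated 24 h with compound in DMSO at 37 °C, 5% CO2.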
FLuc modulator: firefly luciferase modulation, counter-screen for miR-21 project | P08659 | 360,000 tested, 6.9% active | Potency, µM (top dose mostly 57.5 µM), inactives show at the top dose activity change, negative = inhibition, hits mostly inhibitors | purified FLuc, Km substrates, luminescence inhibition;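 further: plate controls were vehicle for no effect and reference inhibitor for full effect; nearly all actives have a fitted effect of over 55% in size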
Target sequence (P08659 whole entry, looked up): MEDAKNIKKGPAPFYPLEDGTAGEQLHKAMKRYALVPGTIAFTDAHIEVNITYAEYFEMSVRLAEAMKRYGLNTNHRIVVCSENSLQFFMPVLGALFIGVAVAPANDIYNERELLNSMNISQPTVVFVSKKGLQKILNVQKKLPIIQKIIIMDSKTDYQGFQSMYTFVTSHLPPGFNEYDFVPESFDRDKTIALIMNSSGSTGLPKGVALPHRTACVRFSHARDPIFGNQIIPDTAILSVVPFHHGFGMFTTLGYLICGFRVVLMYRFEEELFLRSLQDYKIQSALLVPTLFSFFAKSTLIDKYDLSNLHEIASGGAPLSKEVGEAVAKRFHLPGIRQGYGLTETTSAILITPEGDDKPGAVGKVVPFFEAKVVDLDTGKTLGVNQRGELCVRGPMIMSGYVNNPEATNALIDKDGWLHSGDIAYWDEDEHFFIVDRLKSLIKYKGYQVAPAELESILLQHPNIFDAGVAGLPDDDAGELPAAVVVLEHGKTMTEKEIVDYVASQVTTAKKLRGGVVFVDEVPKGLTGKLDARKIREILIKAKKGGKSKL
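Purified P. pyralis luciferase (10nM final) with 10uM D-luciferin and 10uM ATP (Km levels) in 50mM Tris acetate pH 7.5, 10mM Mg acetate, 0.01% Tween-20, 0.05% BSA; qHTS 6-point titration, ~60 µM downward; luminescence read.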
ELG1 genotox: induces genotoxicity in HEK293T cells with luciferase-tagged ELG1; Potency, µM (highest dose often 46 µM), without a hit: top-dose activity change, positive = activation, actives largely listed as activators; 330,000 tested, 1.3% active; HEK293T ELG1-luciferase reporter, luminescence, 16 h; further: % of control where 0% means no effect; nearly all actives have a fitted effect of over 60% in size
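Screening used a luciferase reporter fused to human ELG1 in HEK293T cells. Luminescence was read on a CCD plate imager after 16 hr exposure and 30 min ONE-Glo incubation.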
Numbers without * were called inactive; ? = inconclusive; . = no result given; ! = a repeat was not active; [ ] = remark or other dose. The call rests on the fitted dose curve; in most records, active means well fitted curve in the direction sought with a large enough effect; inconclusive means small, poorly fitted or top-dose-only effect, or another doubt; inactive means no such curve, though single readings can be large; an effect the other way counts as inactive or inconclusive. Potency means the concentration at half of the fitted maximal effect.

SMILES | ELG1 repair inh | SMN2 splice enh | NPC1 prom act | Rab9 prom act | FLuc modulator | ELG1 genotox
CC(C)NC(=O)C1CCN(C(=O)c2cc3sccc3n2Cc2ccc(F)cc2)CC1 | 18µM* | -75% | -8% | -4% | -3% | -11%
COc1ccc(NC(C)C(=O)N/N=C/c2ccc([N+](=O)[O-])s2)cc1 (centres undefined) | 18µM* | -61% | -3% | 1% | 5% | -11%
CCN(CC)S(=O)(=O)c1nnc(NC(=O)COc2ccccc2F)s1 | . | . | . | . | 11µM* | .
COCCCNC(=O)c1c(NC(=O)Cc2coc3cc(C)ccc23)sc2c1CCCC2 | . | ? | . | . | -17% | .
COc1ccc(Cl)cc1NC(=O)C1CCCO1 (centres undefined) | 8% | . | -2% | 3% | 2% | 5%
COc1cccc(CNC(=O)Cc2csc3ccccc23)c1OC | . | -3% | . | . | -18% | .
Clc1nc2ccccc2nc1Cl | . | -4% | . | . | . | .
O=C(Nc1cccc(S(=O)(=O)NC2=NCCC2)c1)c1c(F)cccc1Cl | 10% | . | 1% | 1% | -1% | 0%
O=C(N/N=C\c1ccc2c(c1)OCO2)c1cncc(Br)c1 | 13% | . | 12% | 15% | ? | -14%
CCc1ccc(NCc2cc3cc4c(cc3n(CC(=O)Nc3ccc(C)cc3)c2=O)OCO4)cc1 | . | . | . | . | -14% | .
COc1ccc2c(c1)CCc1c(C(=O)Nc3ccc(C#N)cc3)noc1-2 | . | 18% | . | . | -2% | .
O=C(Nc1ccccc1F)NC1CCCCCCC1 | ? | . | ? | 4µM* | 12µM* | ?
O=C(Nc1ccccc1)Nc1ccccn1 | ? | 14µM* | ? | ? | 12µM* | ?
CCOC(=O)c1c(NC(=O)CSc2nc3cc(Cl)ccc3c(=O)n2Cc2ccco2)sc(C(=O)N(C)C)c1C | 3.3µM* | . | -6% | -3% | 1% | -3%
O=C(NC(=S)Nc1ccc(CN2CCOCC2)cc1)c1ccco1 | ? | . | 20% | ? | 17µM* | ?
COc1ccc(-c2nc(C#N)c(N3CCC(C)CC3)o2)cc1 | -8% | . | -4% | -9% | ? | -5%
CCCC(=O)NC(=S)Nc1cccc(NC(=O)c2ccc(Cl)cc2Cl)c1 | ? | . | -4% | -11% | 13µM* | -5%
Cc1ccc(S(=O)(=O)N2CCCC2C(=O)NC2=NCCS2)cc1 (centres undefined) | 3% | -10% | -4% | 1% | 1% | 3%
O=C(CSc1n[nH]c(-c2ccccn2)n1)Nc1ccc(Cl)cc1 | 21µM* | . | -40% | -37% | 2% | 1%
C/C(=N/NC(=O)c1cccs1)c1c(C)[nH]n(-c2nc3ccccc3s2)c1=O | ? | 11µM* | 2µM* | 2µM* | 0.6µM* | ?
O=C1Nc2ccccc2N(O)N1c1cc(-c2cccc(Cl)c2)no1 | 12% | . | 3% | 12% | 21µM* | 1%
COc1ccc(C(=O)O/N=C(\C)c2ccccc2)cc1 | 0% | -3% | 4% | 2% | 0.67µM* | 2%
Clc1ccc(CCNc2nc3ccccc3s2)cc1 | ? | -2% | -1% | 3% | ? | 3%
O=c1c2ccccc2ccc2ccccc12 | 22% | . | 1% | 2% | . | 3%
COc1cccc(C(=O)NCC(c2ccc(N(C)C)cc2)N2CCc3ccccc32)c1OC (centres undefined) | . | . | . | . | 3% | .
SMILES | ELG1 repair inh | SMN2 splice enh | NPC1 prom act | Rab9 prom act | FLuc modulator | ELG1 genotox
CCC(=O)N1CCc2cc(S(=O)(=O)NC(C(=O)NCc3ccc(OC)cc3)C(C)C)ccc21 (centres undefined) | . | -2% | . | . | -5% | .
COc1cc(C(=O)Nc2ccc(Cl)c(C(F)(F)F)c2)cc(OC)c1OC | 5.2µM* | -8%[1.84 µM] | 0% | 9% | 21µM* | 2%
COc1ccc(N=Nc2ccc3ccccc3c2)c(O)c1 | ? | . | 3.2µM* | 4µM* | 0.38µM* | 0.92µM*
CCOc1cc(CNC(=O)CN2CCSc3ccccc32)cc(OCC)c1OCC | . | . | . | . | 1% | .
O=C(O)c1ccc(-c2nc(-c3ccc(Cl)cc3)cs2)cc1 | ? | 4.5µM* | ? | 0.32µM* | 0.95µM* | 19%
CS(=O)(=O)n1nc(OC(=O)c2cccc3ccccc23)cc1N | 14% | 5% | 7% | 27% | 17µM* | 5%
O=C(OCc1ccco1)c1ccc2c(c1)N(Cc1cccc(F)c1)C(=O)c1ccccc1S2 | . | . | . | . | 0% | .
CC(=O)Nc1ccc(-c2csc(N/N=C(/C)c3ccccc3)n2)cc1 | 21µM* | . | 24% | 10% | 21µM* | -11%
c1ccc(-c2nc(-c3ccncc3)no2)cc1 | . | ? | . | . | 12µM* | .
CN(C)CCCNc1oc(/C=C/c2ccc(F)cc2)nc1C#N | . | -6% | . | . | -3% | .
CC(C(=O)Nc1ccccc1)n1nnc2sc3c(c2c1=O)CCCC3 (centres undefined) | . | -7% | . | . | -14% | .
C/C(=N\Nc1ccc([N+](=O)[O-])cc1)c1ccc(N2CCOCC2)cc1 | ? | . | 17% | 1% | 8.5µM* | 6%
Cc1cc(C(=O)CSc2nc(N)cc(N)n2)c(C)n1-c1cccc(F)c1 | 18% | -37% | 3% | -5% | 24µM* | -2%
Cc1ccc2oc(=O)c3cnn(CC(=O)N4CCN(c5ccc(F)cc5)CC4)c3c2c1 | . | 5% | . | . | -6% | .
CC(C)(C)C(=O)OCc1nc(-c2ccc(Cl)cc2)cs1 | ? | . | 3.5µM* | 4.5µM* | 1.2µM* | ?
O=C(/C=C/Sc1ccccc1)c1ccccc1 | -25% | 15% | 2% | 13% | 0.43µM* | ?
Cc1ccc(-c2nn(C)c(=O)c3ccccc23)cc1S(=O)(=O)N1CCCC1 | 19% | 13% | -4% | -1% | 0% | 16µM*
O=c1cnnc(N/N=C/c2c[nH]c3ccccc23)[nH]1 | -1% | -2% | 2% | -10% | -1% | 5%
CC(=O)N1CCc2cc(Br)cc(S(=O)(=O)N3CCC(C(=O)Nc4ccc(C(C)C)cc4)CC3)c21 | . | -29% | . | . | -4% | .
Cc1ccc(/C=C(\NC(=O)c2ccccc2)C(=O)N2CCCCC2)cc1 | -12% | . | -5% | -3% | 2% | -4%
COc1ccc(COC(=O)Oc2ccc(CNC(C)=O)cc2OC)c([N+](=O)[O-])c1 | 30% | . | -4% | -2% | 13µM* | 0%
CCN(c1ccc(C)cc1)S(=O)(=O)c1nnc(NC(=O)c2cccs2)s1 | . | . | . | . | 13µM* | .
O=C(OCc1ccco1)c1ccc2c(c1)N(Cc1ccc([N+](=O)[O-])cc1)C(=O)c1ccccc1S2 | . | . | . | . | -2% | .
N#Cc1nc(-c2ccccc2F)oc1NCc1ccccc1 | 13% | 9% | -3% | -8% | -16% | 6%
Cc1c(NC(=O)c2cn3ccccc3n2)cccc1-n1cnnn1 | ? | . | 25% | 18% | ? | 13%
